Records with an inconclusive call do not appear. Active and inactive are the calls of the source. Unless noted, calls come from the whole dose curve; as a rule, active = well fitted curve in the direction sought with a large enough effect in the repeat runs; inconclusive = weak or mixed curves; inactive = no such curve, though single readings can be large; an effect the other way counts as inactive or inconclusive.
Tests used:
[1] = qHTS assay to identify small molecule antagonists of the sonic hedgehog signaling (Shh) pathway (AID 1259369; calls by dose curve; note: nearly all actives have a fitted effect of over 45% in size)
Outline: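 For antagonist detection, the reporter line received test compounds together with conditioned medium, incubated 24hr at 37 C, 5% CO2, then luminescence was recorded following 30min room-temperature luciferase reagent incubation.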

[2] = qHTS assay to identify small molecule agonists of the androgen receptor (AR) signaling pathway in the presence of an antagonist - cell viability counter screen (AID 1259379);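 note: MDA-kb2 human breast cancer cells carrying an MMTV luciferase reporter; series mostly up to about 92 µM; nearly all actives have a fitted effect of over 25% in size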
Outline: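 Seed MDA-kb2 at 3,000 cells/well; incubate 5 hr, 37C, 0% CO2. Add nilutamide to 3.0uM final, then pin compounds at 15 concentrations. Incubate 16 hr. Add CellTiter-Fluor at 15 hr, read fluorescence after 1 hr.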

[3] = qHTS assay to identify small molecule agonists of the estrogen receptor beta (ER-beta) signaling pathway - cell viability counter screen (AID 1259380); note: nearly all actives have a fitted effect of over 30% in size
Outline: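 CellTiter-Glo read, 30 min RT, same wells as bla assay; cells ER-beta-UAS-bla HEK293T; 16 hr compound, 37C; medium 2% charcoal-stripped FBS.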

[4] = qHTS assay to identify small molecule antagonists of the estrogen receptor beta (ER-beta) signaling pathway - cell viability counter screen (AID 1259382);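 note: HEK293T cells carrying ER-beta-UAS-bla reporter stimulated with estradiol; series mostly up to about 92 µM; nearly all actives have a fitted effect of over 55% in size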
Outline: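 In this multiplexed counter screen, cells were seeded at 2,000 per well in medium with 2% charcoal-stripped FBS and incubated 6 hr before compound and 1nM final E2 were added. Sixteen hours later, ATP-based luminescence reported viability.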

[5] = biological target: Estrogen receptor (Homo sapiens) (UniProt P03372); test: qHTS assay to identify small molecule agonists of the estrogen receptor alpha (ER-alpha) signaling pathway in the presence of an antagonist (AID 1259383; calls by dose curve; note: top concentration of the series differs between compounds; nearly all actives have a fitted effect of over 15% in size)
Sequence of Estrogen receptor (Homo sapiens) (P03372 whole entry, looked up): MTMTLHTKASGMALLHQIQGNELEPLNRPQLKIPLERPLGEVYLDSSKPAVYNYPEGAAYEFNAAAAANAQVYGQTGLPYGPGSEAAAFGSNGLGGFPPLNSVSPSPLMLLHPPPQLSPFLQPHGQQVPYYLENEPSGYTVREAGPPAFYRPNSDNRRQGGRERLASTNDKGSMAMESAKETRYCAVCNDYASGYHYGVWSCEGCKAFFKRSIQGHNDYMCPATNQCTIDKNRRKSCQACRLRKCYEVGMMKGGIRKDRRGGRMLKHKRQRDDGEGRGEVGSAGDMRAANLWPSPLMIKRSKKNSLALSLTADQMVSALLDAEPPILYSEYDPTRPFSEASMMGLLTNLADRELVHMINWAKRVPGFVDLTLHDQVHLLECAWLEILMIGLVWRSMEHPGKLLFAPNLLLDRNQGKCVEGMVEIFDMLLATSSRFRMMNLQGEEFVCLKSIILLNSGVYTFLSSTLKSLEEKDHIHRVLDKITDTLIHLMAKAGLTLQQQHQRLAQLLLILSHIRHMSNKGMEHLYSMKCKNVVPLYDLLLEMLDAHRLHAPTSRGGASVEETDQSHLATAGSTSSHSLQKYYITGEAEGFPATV
Outline: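 Stably transfected VM7Luc4E2 reporter cells, kept 5 days in charcoal-stripped serum, received ICI-182,780 at 10.0nM final before compound addition. Following 22hr incubation at 37C and 5% CO2, luciferase signal was read by luminescence.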

[6] = qHTS assay to identify small molecule agonists or antagonists of the thyroid stimulating hormone receptor (TSHR) signaling pathway - wild type cell line counter screen (AID 1259384; calls by dose curve)
Outline: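 Wild-type HEK293 cells were plated 18 h at 37 C/5% CO2, pin-dosed with compound plus Ro20-1724 medium, held 30 min at room temperature, then given cAMP-d2 and anti-cAMP-cryptate; fluorescence was read after 1 h. Fifteen concentrations, triplicate.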

[7] = biological target: Thyrotropin receptor (Homo sapiens) (UniProt P16473); test: qHTS assay to identify small molecule antagonists of the thyroid stimulating hormone receptor (TSHR) signaling pathway (AID 1259385; calls by dose curve; note: nearly all actives have a fitted effect of over 20% in size)
Sequence of Thyrotropin receptor (Homo sapiens) (P16473 whole entry, looked up): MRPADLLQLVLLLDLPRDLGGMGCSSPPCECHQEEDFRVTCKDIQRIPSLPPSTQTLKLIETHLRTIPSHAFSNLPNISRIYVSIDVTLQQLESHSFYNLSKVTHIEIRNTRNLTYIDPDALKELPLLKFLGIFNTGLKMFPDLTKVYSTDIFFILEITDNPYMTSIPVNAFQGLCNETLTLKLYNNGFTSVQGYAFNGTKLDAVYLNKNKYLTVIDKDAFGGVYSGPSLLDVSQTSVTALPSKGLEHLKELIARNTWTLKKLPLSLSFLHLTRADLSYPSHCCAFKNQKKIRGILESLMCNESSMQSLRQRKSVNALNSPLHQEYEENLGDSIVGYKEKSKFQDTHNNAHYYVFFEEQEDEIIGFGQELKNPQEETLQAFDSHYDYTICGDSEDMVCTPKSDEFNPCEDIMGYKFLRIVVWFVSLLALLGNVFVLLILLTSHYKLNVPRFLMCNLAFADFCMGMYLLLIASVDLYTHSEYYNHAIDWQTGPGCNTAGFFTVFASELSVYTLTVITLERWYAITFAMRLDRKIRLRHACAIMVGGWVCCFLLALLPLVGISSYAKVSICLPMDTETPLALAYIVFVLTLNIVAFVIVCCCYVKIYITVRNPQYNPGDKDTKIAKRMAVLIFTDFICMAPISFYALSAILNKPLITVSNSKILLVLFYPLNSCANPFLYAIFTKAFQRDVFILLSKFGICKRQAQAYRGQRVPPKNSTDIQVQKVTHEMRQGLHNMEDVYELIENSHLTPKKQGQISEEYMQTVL
Outline: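 TSHR-HEK293 cells were plated and held 18 h at 37C/5% CO2, then given compound plus Ro20-1724 and stimulated with TSH at 1.5 ng/mL final. After 30 min at room temperature, cAMP was detected with cAMP-d2/anti-cAMP-cryptate (1 h) by fluorescence.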

[8] = qHTS assay to identify small molecule agonists of the estrogen receptor alpha (ER-alpha) signaling pathway in the presence of an antagonist - cell viability counter screen (AID 1259386);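 note: series mostly up to about 92 µM; cells exposed to compounds for 22 h at 37 °C before the viability read; nearly all actives have a fitted effect of over 30% in size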
Outline: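 Viability counter screen using VM7Luc4E2 (full-length ER-alpha, four ERE-luciferase). The cells were treated with compounds alongside ICI-182,780 10.0nM for 22hr, and live-cell protease fluorescence was quantified with CellTiter-Fluor.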

[9] = biological target: Progesterone receptor (Homo sapiens) (UniProt P06401); test: qHTS assay to identify small molecule agonists of the progesterone receptor (PR) signaling pathway (AID 1346784; calls by dose curve; note: nearly all actives have a fitted effect of over 30% in size)
Sequence of Progesterone receptor (Homo sapiens) (P06401 whole entry, looked up): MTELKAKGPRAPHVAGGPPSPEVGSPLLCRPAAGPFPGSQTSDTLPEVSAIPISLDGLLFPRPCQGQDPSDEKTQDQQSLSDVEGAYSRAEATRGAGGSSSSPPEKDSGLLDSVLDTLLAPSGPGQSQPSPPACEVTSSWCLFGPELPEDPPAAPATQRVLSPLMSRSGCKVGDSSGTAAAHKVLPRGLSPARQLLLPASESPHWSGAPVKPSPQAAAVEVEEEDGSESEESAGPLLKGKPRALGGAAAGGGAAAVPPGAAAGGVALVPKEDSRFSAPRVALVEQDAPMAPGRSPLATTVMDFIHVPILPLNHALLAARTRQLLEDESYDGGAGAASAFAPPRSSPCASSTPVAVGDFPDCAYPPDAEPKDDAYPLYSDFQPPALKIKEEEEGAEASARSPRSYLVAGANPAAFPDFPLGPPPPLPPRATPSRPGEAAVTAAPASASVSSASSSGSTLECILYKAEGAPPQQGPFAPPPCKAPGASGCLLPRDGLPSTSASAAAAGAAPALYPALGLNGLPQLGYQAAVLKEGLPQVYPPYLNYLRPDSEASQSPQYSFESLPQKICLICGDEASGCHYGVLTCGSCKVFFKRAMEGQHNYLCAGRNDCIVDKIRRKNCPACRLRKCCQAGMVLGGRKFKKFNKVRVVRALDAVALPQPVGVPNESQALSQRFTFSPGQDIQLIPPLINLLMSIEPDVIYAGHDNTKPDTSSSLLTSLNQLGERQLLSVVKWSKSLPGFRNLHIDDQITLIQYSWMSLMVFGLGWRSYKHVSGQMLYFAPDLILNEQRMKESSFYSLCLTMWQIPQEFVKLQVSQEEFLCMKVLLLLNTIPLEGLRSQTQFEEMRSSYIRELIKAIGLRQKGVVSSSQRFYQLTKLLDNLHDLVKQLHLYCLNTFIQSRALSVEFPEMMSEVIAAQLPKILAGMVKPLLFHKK
Outline: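 PR-UAS-bla HEK 293T cells carrying a UAS-driven beta-lactamase reporter were seeded in medium with 2% charcoal-stripped FBS, preincubated 6 hr at 37C, then exposed to compounds in DMSO for 16 hr; agonism was read by LiveBLAzer B/G FRET fluorescence.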

[10] = biological target: Progesterone receptor (Homo sapiens) (UniProt P06401); test: qHTS assay to identify small molecule antagonists of the progesterone receptor (PR) signaling pathway (AID 1346795; active = well fitted inhibition curve with a large enough effect in the signal ratio in the repeat runs, not every such curve was filed as active; the % refers to the signal ratio)
Outline: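 PR-UAS-bla HEK293T cells carrying a UAS-driven beta-lactamase reporter were plated in medium with 2% charcoal-stripped FBS and rested 6 hr at 37C. Compounds were added with 1 nM R5020 (final) for 16 hr, then FRET substrate loaded 2 hr at room temperature.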

[11] = qHTS assay to identify small molecule agonists of the progesterone receptor (PR) signaling pathway - cell viability counter screen (AID 1346799; calls by dose curve; note: nearly all actives have a fitted effect of over 45% in size)
Outline: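 PR-UAS-bla HEK293T cells, 3,000 per well in medium with 2% charcoal-stripped FBS, were preincubated 6 hr at 37C, then exposed to compounds for 16 hr; viability was read as CellTiter-Glo luminescence after 30 min at room temperature.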

[12] = qHTS assay to identify small molecule antagonists of the TGF-beta/Smad signaling pathway - cell viability counter screen (AID 1346824); note: nearly all actives have a fitted effect of over 50% in size
Outline: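 SBE-bla HEK 293T cells were plated overnight at 37 C, then given compounds in DMSO plus TGF-beta1 (added as 0.25 ng/mL solution) for 5 hr. After the bla read, CellTiter-Glo was added to the same wells and luminescence read after 30 min at room temperature.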

[13] = qHTS assay to identify small molecule agonists of the TGF-beta/Smad signaling pathway - cell viability counter screen (AID 1346829); note: top concentration of the series differs between compounds; nearly all actives have a fitted effect of over 45% in size
Outline: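 After overnight seating at 37 C and 5% CO2, reporter cells got compounds for 5 hr and FRET substrate for 2 hr; cell viability then came from CellTiter-Glo luminescence.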

[14] = qHTS assay to identify small molecule agonists of the TGF-beta/Smad signaling pathway (AID 1346859; active = well fitted activation curve with a large enough effect in the signal ratio in the repeat runs, not every such curve was filed as active; the % refers to the signal ratio; note: series mostly up to about 77 µM)
Outline: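 HEK 293T cells stably carrying a beta-lactamase reporter driven by the Smad binding element were seeded overnight, exposed to DMSO-dissolved compounds for 5 hr at 37 C, 5% CO2, then loaded with FRET substrate for 2 hr at room temperature.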

[15] = qHTS assay to identify small molecule antagonists of the progesterone receptor (PR) signaling pathway - cell viability counter screen (AID 1346798); note: series mostly up to about 92 µM; nearly all actives have a fitted effect of over 50% in size
Outline: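 PR-UAS-bla HEK293T cells in medium with 2% charcoal-stripped FBS were treated with compounds plus R5020 for 16 hr at 37C. Cell viability was then read by CellTiter-Glo luminescence after 30 min at room temperature in the same wells.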

[16] = biological target: Thyrotropin-releasing hormone receptor (Homo sapiens) (UniProt P34981); test: qHTS assay to identify small molecule antagonists of the thyrotropin-releasing hormone receptor (TRHR) signaling pathway (AID 1346877; active = well fitted inhibition curve with a large enough effect in the repeat runs, not every such curve was filed as active; note: series mostly up to about 51 µM)
Sequence of Thyrotropin-releasing hormone receptor (Homo sapiens) (P34981 whole entry, looked up): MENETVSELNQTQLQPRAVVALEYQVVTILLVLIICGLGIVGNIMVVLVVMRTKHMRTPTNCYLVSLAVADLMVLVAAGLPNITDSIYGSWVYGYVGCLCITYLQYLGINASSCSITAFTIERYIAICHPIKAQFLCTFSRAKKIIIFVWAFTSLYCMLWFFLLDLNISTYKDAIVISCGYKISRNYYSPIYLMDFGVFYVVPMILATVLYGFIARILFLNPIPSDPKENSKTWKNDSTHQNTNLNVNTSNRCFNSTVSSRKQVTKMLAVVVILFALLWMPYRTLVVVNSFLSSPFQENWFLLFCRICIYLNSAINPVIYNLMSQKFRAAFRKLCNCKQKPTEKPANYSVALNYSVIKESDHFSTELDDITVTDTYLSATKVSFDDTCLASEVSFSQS
Outline: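 Following an 18 h incubation at 37 °C and a 2 h calcium dye load, TRHR-HEK293 cells were exposed to compound (5 min, room temperature) and challenged with TRH, 1 nM final.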

[17] = biological target: Thyrotropin-releasing hormone receptor (Homo sapiens) (UniProt P34981); test: qHTS assay to identify small molecule agonists of the thyrotropin-releasing hormone receptor (TRHR) signaling pathway (AID 1346891; calls by dose curve; note: series mostly up to about 58 µM)
Outline: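 TRHR-expressing HEK293 cells were plated 18 h at 37 °C/5% CO2, loaded with calcium dye 2 h at 37 °C, then given compound in DMSO; fluorescence was read kinetically for 3 min at 1 s intervals.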
% is set by controls: 0 for no effect and ±100 for the full control effect.

C[C@](N)(Cc1ccc(O)cc1)C(=O)O
inactive: activity change, negative = inhibition [1] 37.1% [at 8.39 µM] | activity change, negative = cytotoxicity [2] -1.36% [at 8.39 µM] | activity change, negative = cytotoxicity [3] 14.6% [at 8.39 µM] | activity change, negative = cytotoxicity [4] 4.19% [at 8.39 µM] | activation [5] 1.12% [at 8.39 µM] | cAMP activity change [6] 3.57% [at 8.39 µM] | activity change, negative = inhibition [7] 1.98% [at 8.39 µM] | activity change, negative = cytotoxicity [8] 3.17% [at 8.39 µM] | activation [9] -0.125% [at 8.39 µM] | activity change, negative = inhibition [10] 12.2% [at 8.39 µM] | activity change, negative = cytotoxicity [11] 2.57% [at 8.39 µM] | viability change, negative = cytotoxic [12] 15.7% [at 6.97 µM] | activity change, negative = cytotoxicity [13] 0.568% [at 6.97 µM] | activation [14] 2.67% [at 6.97 µM]

C=CCS(=O)(=O)O
inactive: Potency [1] | Potency [2] | Potency [3] | Potency [4] | Potency [5] | outcome [6] | Potency [7] | Potency [8] | Potency [9] | Potency [15] | Potency [11] | Potency [12] | outcome [13] | outcome [14] | outcome [16] | outcome [17]

C[C@@H]1CCN(C(=O)[C@H](CCCN=C(N)N)NS(=O)(=O)c2cccc3c2NC[C@H](C)C3)[C@@H](C(=O)O)C1
inactive: Potency [1] | Potency [2] | Potency [3] | Potency [4] | Potency [5] | outcome [6] | Potency [7] | Potency [8] | Potency [9] | Potency [10] | Potency [15] | Potency [12] | outcome [14] | outcome [16] | outcome [17]

N#Cc1ccc(C2CCCc3cncn32)cc1 (configuration not stated)
inactive: Potency [1] | Potency [2] | Potency [3] | Potency [4] | Potency [5] | outcome [6] | Potency [8] | Potency [9] | Potency [10] | Potency [15] | Potency [11] | Potency [12] | outcome [13] | outcome [14] | outcome [16] | outcome [17]

Cn1cc(S(C)=O)c(=O)c2ccc(F)cc21 (configuration not stated)
inactive: Potency [1] | Potency [2] | Potency [3] | Potency [4] | Potency [5] | outcome [6] | Potency [7] | Potency [8] | Potency [9] | Potency [10] | Potency [15] | Potency [11] | Potency [12] | outcome [13] | outcome [14] | outcome [16] | outcome [17]

Cc1sccc1Br
inactive: Potency [1] | Potency [2] | Potency [3] | Potency [4] | Potency [5] | outcome [6] | Potency [7] | Potency [8] | Potency [15] | Potency [11] | Potency [12] | outcome [14] | outcome [16] | outcome [17]

— PubChem BioAssay (Tox21)
